Results taken from PubChem BioAssay (NCATS).
Records with an inconclusive call do not appear. Activity calls are given as the source filed them. Calls follow the shape of the dose curve; as a rule, active = well fitted inhibition curve with a large enough effect; inconclusive = small, poorly fitted or top-dose-only effect; inactive = flat fitted curve, though single readings scatter.

Columns and labels:
Experiment in all cases: qHTS profiling for inhibitors of Plasmodium falciparum proliferation (AID 504749); also: nearly all actives have a fitted effect of over 60% in size
Details in all cases: P. falciparum in erythrocytes, SYBR Green DNA, 72 h; series mostly up to 28.7 µM
CP185 = system: CP185
How it was run: (§1)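 SYBR Green fluorescence of parasite DNA, read after lysis and overnight dark incubation, measured growth over 72 h in erythrocyte culture at 0.3% parasitemia and 2.5% hematocrit. Data normalised to DMSO and 0.29 uM artemisinin, with plate-drift correction.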

CP191 = system: CP191
How it was run: as §1

CP192 = system: CP192
How it was run: as §1

CP194 = system: CP194
How it was run: as §1

CP201 = system: CP201
How it was run: as §1

CP211 = system: CP211
How it was run: as §1

CP215 = system: CP215
How it was run: as §1

CP217 = system: CP217
How it was run: as §1

CP237 = system: CP237
How it was run: as §1

CP203 = system: CP203
How it was run: as §1

Measured: Potency

Nc1c(CC(=O)O)cccc1C(=O)c1ccc(Br)cc1
inactive: CP185 | CP191 | CP192 | CP194 | CP201 | CP211 | CP215 | CP217 | CP237

CCCOC(=O)c1ccc(O)cc1
inactive: CP185 | CP191 | CP192 | CP194 | CP201 | CP211 | CP215 | CP217 | CP237

CC1(C)S[C@@H]2[C@H](NC(=O)[C@H](NC(=O)N3CCN(S(C)(=O)=O)C3=O)c3ccccc3)C(=O)N2[C@H]1C(=O)O
inactive: CP185 | CP191 | CP192 | CP194 | CP201 | CP203 | CP211 | CP215 | CP217 | CP237

O=C(OCc1ccccc1)c1ccccc1
inactive: CP185 | CP191 | CP192 | CP194 | CP201 | CP203 | CP211 | CP215 | CP217

COc1ccc(/C=C/C(=O)Nc2ccccc2C(=O)O)cc1OC
inactive: CP185 | CP191 | CP192 | CP194 | CP201 | CP211 | CP215 | CP217 | CP237

c1ccc2sc(SN3CCOCC3)nc2c1
inactive: CP185 | CP191 | CP192 | CP194 | CP201 | CP211 | CP215 | CP217 | CP237

CCCCCCOc1ccccc1C(N)=O
inactive: CP185 | CP191 | CP192 | CP194 | CP201 | CP203 | CP211 | CP215 | CP217 | CP237

COc1cc2c3cc1Oc1cc(ccc1O)C[C@@H]1c4c(cc(OC)c(O)c4Oc4ccc(cc4)C[C@@H]3N(C)CC2)CC[N+]1(C)C
inactive: CP185 | CP191 | CP192 | CP194 | CP201 | CP203 | CP211 | CP215 | CP217 | CP237

N=c1ccn2c(n1)O[C@H]1[C@H](O)[C@@H](CO)O[C@H]12
inactive: CP185 | CP191 | CP192 | CP194 | CP201 | CP203 | CP211 | CP215 | CP217 | CP237

CC1(C)[C@@H](O)CC[C@]2(C)[C@H]3C(=O)C=C4[C@@H]5C[C@@](C)(C(=O)O)CC[C@]5(C)CC[C@@]4(C)[C@]3(C)CC[C@@H]12
inactive: CP185 | CP191 | CP192 | CP194 | CP201 | CP211 | CP215 | CP217 | CP237

Cc1ccc(C(=O)c2ccc(CC(=O)O)n2C)cc1
inactive: CP185 | CP191 | CP192 | CP194 | CP201 | CP211 | CP215 | CP217 | CP237

Nc1ccc(O)c(C(=O)O)c1
inactive: CP185 | CP191 | CP192 | CP194 | CP201 | CP203 | CP211 | CP215 | CP217 | CP237

O=C(O)/C=C/C(O)c1ccc(Cl)cc1 (centres undefined)
inactive: CP185 | CP191 | CP192 | CP194 | CP201 | CP203 | CP211 | CP215 | CP217 | CP237

C=C(Nc1ccc(OCC)cc1)Nc1ccc(OCC)cc1
inactive: CP185 | CP191 | CP192 | CP194 | CP201 | CP203 | CP211 | CP215 | CP217 | CP237

C=CCCCCCCCCC(=O)O
inactive: CP185 | CP191 | CP192 | CP194 | CP201 | CP203 | CP211 | CP215 | CP217 | CP237

C=CCN1C(=O)C(CC(C)C)NC1=S (centres undefined)
inactive: CP185 | CP191 | CP192 | CP194 | CP201 | CP211 | CP215 | CP217 | CP237

O=C(Nc1ccc(C(=O)O)c(O)c1)c1ccccc1
inactive: CP185 | CP191 | CP192 | CP194 | CP201 | CP203 | CP211 | CP215 | CP217 | CP237

CN1[C@@H](CC(=O)c2ccccc2)CCC[C@H]1C[C@H](O)c1ccccc1
inactive: CP203

CCCC(=O)OC[C@@H](OC(=O)CCC)[C@@H](OC(=O)CCC)[C@H](Cn1c2nc(=O)[nH]c(=O)c-2nc2cc(C)c(C)cc21)OC(=O)CCC
inactive: CP203
